Test results taken from PubChem BioAssay (Tox21).
Where “and” joins values, the source holds several entries; their conditions need not be identical. Identical values can stand only once. Records with an inconclusive call do not appear. More than one record can exist for a structure, and the calls need not agree. Calls of active or inactive are those of the source. Unless noted, calls come from the whole dose curve; as a rule, active = well fitted curve in the direction sought with a large enough effect in the repeat runs; inconclusive = weak or mixed curves; inactive = no such curve, though single readings can be large; an effect the other way counts as inactive or inconclusive.

What was measured:
[1] = qHTS assay to identify small molecule agonists of the androgen receptor (AR) signaling pathway in the presence of an antagonist - cell viability counter screen (AID 1259379); note: nearly all actives have a fitted effect of over 25% in size; note: potency is the fitted concentration of half-maximal effect
Procedure, shortened: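 In MDA-kb2 cells (human breast carcinoma, MMTV-luciferase), compounds at 15 concentrations plus 3.0uM nilutamide; 16 hr, 37C, 0% CO2; CellTiter-Fluor fluorescence read for viability.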

[2] = qHTS assay to identify small molecule agonists of the estrogen receptor beta (ER-beta) signaling pathway - cell viability counter screen (AID 1259380); note: nearly all actives have a fitted effect of over 30% in size; note: potency is the fitted concentration of half-maximal effect
Procedure, shortened: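 Viability of ER-beta-UAS-bla HEK293T cells was determined by CellTiter-Glo luminescence following 16 hr treatment with test compounds at 37C.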

[3] = qHTS assay to identify small molecule antagonists of the estrogen receptor beta (ER-beta) signaling pathway - cell viability counter screen (AID 1259382); note: nearly all actives have a fitted effect of over 55% in size; note: potency is the fitted concentration of half-maximal effect
Procedure, shortened: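 Tox21 10K library tested in qHTS format on ER-beta-bla HEK293T cells stimulated with 1nM E2; 16 hr treatment at 37C. Same-well CellTiter-Glo luminescence served as the cell viability measure.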

[4] = qHTS assay to identify small molecule agonists or antagonists of the thyroid stimulating hormone receptor (TSHR) signaling pathway - wild type cell line counter screen (AID 1259384; calls by dose curve)
Procedure, shortened: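 Wild-type Hek293 cells, 800/well, 18 h at 37C, then compound with Ro20-1724 for 30 min RT. cAMP by HTRF (cAMP-d2/anti-cAMP cryptate), 1 h RT, fluorescence read. 15 concentrations, triplicates.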

[5] = target: Thyrotropin receptor (Homo sapiens) (UniProt P16473); experiment: qHTS assay to identify small molecule antagonists of the thyroid stimulating hormone receptor (TSHR) signaling pathway (AID 1259385; calls by dose curve; note: nearly all actives have a fitted effect of over 20% in size)
Procedure, shortened: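 TSHR-HEK293 cells (800/well) plated 18 h, then compounds with Ro20-1724 and TSH at 1.5 ng/mL final, 30 min at room temperature. cAMP quantified by HTRF (cAMP-d2/anti-cAMP-cryptate, 1 h); 15 concentrations in triplicate.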

[6] = qHTS assay to identify small molecule agonists of the estrogen receptor alpha (ER-alpha) signaling pathway in the presence of an antagonist - cell viability counter screen (AID 1259386);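 note: cells exposed to compounds for 22 h at 37 °C before the viability read; nearly all actives have a fitted effect of over 30% in size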; note: potency is the fitted concentration of half-maximal effect
Procedure, shortened: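 Fluorescent CellTiter-Fluor viability signal from VM7Luc4E2 cells, with the reagent added during the final hour of a 22hr compound exposure at 37C in the presence of 10.0nM ICI-182,780.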

[7] = target: Progesterone receptor (Homo sapiens) (UniProt P06401); experiment: qHTS assay to identify small molecule agonists of the progesterone receptor (PR) signaling pathway (AID 1346784; calls by dose curve; note: nearly all actives have a fitted effect of over 30% in size)
Procedure, shortened: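 Agonist mode, quantitative HTS format in a HEK 293T line expressing a UAS-controlled beta-lactamase reporter; 16 hr compound exposure at 37C in 2% charcoal-stripped FBS, then LiveBLAzer B/G FRET fluorescence.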

[8] = qHTS assay to identify small molecule antagonists of the progesterone receptor (PR) signaling pathway - cell viability counter screen (AID 1346798); note: nearly all actives have a fitted effect of over 50% in size; note: potency is the fitted concentration of half-maximal effect
Procedure, shortened: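 Same-well multiplex: after 16 hr at 37C with compound and R5020 stimulation, HEK293T cells carrying a UAS-bla reporter received LiveBLAzer substrate (2 hr RT), then CellTiter-Glo (30 min RT) for luminescent viability.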

[9] = qHTS assay to identify small molecule agonists of the TGF-beta/Smad signaling pathway - cell viability counter screen (AID 1346829); note: nearly all actives have a fitted effect of over 45% in size; note: potency is the fitted concentration of half-maximal effect
Procedure, shortened: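 SBE-bla HEK 293T cells plated overnight, compound exposure 5 hr at 37 C. Viability read in the same wells by CellTiter-Glo luminescence after 30 min at room temperature, following the beta-lactamase read.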

[10] = qHTS assay to identify small molecule agonists of the TGF-beta/Smad signaling pathway (AID 1346859; active = well fitted activation curve with a large enough effect in the signal ratio in the repeat runs, not every such curve was filed as active; the % refers to the signal ratio; note: series mostly up to about 77 µM)
Procedure, shortened: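 Smad-responsive beta-lactamase reporter cells (HEK 293T) received compounds from DMSO stocks after overnight attachment, were incubated 5 hr, then treated 2 hr with FRET substrate before dual-emission fluorescence measurement (405 nm excitation).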

[11] = target: Thyrotropin-releasing hormone receptor (Homo sapiens) (UniProt P34981); experiment: qHTS assay to identify small molecule antagonists of the thyrotropin-releasing hormone receptor (TRHR) signaling pathway (AID 1346877; active = well fitted inhibition curve with a large enough effect in the repeat runs, not every such curve was filed as active; note: potency is the fitted concentration of half-maximal effect)
Procedure, shortened: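 In this cell-based calcium flux format, HEK293 cells expressing TRHR received test compound for 5 min before the agonist TRH (1 nM final). Dye loading lasted 2 h at 37 °C.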

[12] = target: Thyrotropin-releasing hormone receptor (Homo sapiens) (UniProt P34981); experiment: qHTS assay to identify small molecule agonists of the thyrotropin-releasing hormone receptor (TRHR) signaling pathway (AID 1346891; calls by dose curve; note: potency is the fitted concentration of half-maximal effect; for activation: series mostly up to about 58 µM)
Procedure, shortened: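 Agonist-mode calcium mobilisation screen: TRHR-transfected HEK293 cells cultured overnight (18 h), dye-loaded for 2 h at 37 °C, exposed to compounds, and monitored by fluorescence for 3 min.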

[13] = Human pregnane X receptor (PXR) small molecule agonists, qHTS cell viability counter screen (AID 1346977); note: nearly all actives have a fitted effect of over 50% in size; note: potency is the fitted concentration of half-maximal effect
Procedure, shortened: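 Measures live-cell protease fluorescence (CellTiter-Fluor) in PXR-Luc HepG2 cells treated 24hr with compounds at 37C. Cells had 5hr to attach before pin transfer of DMSO solutions.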

[14] = Caspase-3/7 induction in HepG2 cells by small molecules, qHTS assay (AID 1346978); note: nearly all actives have a fitted effect of over 15% in size
Procedure, shortened: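 Wild-type HepG2 cells, 2,000/well, settled 5 hr at 37 C and 5% CO2, then compound-treated for 17 hr; caspase-3/7 activity read by luminescent Caspase-Glo 3/7 after 30 min at room temperature.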

[15] = qHTS assay to identify small molecule antagonists of the TGF-beta/Smad signaling pathway - cell viability counter screen (AID 1346824); note: nearly all actives have a fitted effect of over 50% in size; note: potency is the fitted concentration of half-maximal effect
Procedure, shortened: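 SBE-bla HEK 293T cells, incubated overnight, then compound plus 0.25 ng/mL TGF-beta1 (stock added) for 5 hr at 37 C. Viability was read in the same wells by CellTiter-Glo luminescence after 30 min at room temperature.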

[16] = target: Estrogen receptor (Homo sapiens) (UniProt P03372); experiment: qHTS assay to identify small molecule agonists of the estrogen receptor alpha (ER-alpha) signaling pathway in the presence of an antagonist (AID 1259383; calls by dose curve; note: top concentration of the series differs between compounds; nearly all actives have a fitted effect of over 15% in size)
Procedure, shortened: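 In VM7Luc4E2 cells, 4,000 per well, compounds at 15 concentrations were co-incubated 22hr at 37C with 10.0nM final ICI-182,780. Luminescence from the stably transfected 4×ERE-luciferase reporter was recorded 30min after ONE-Glo addition.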

[17] = target: Progesterone receptor (Homo sapiens) (UniProt P06401); experiment: qHTS assay to identify small molecule antagonists of the progesterone receptor (PR) signaling pathway (AID 1346795; active = well fitted inhibition curve with a large enough effect in the signal ratio in the repeat runs, not every such curve was filed as active; the % refers to the signal ratio; note: potency is the fitted concentration of half-maximal effect)
Procedure, shortened: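 HEK293T PR-UAS-bla reporter cells in charcoal-stripped serum (2%) received compound after a 6 hr settling period, followed by R5020 agonist at 1 nM final; 16 hr incubation preceded the FRET substrate step and fluorescence measurement.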

[18] = qHTS assay to identify small molecule agonists of the progesterone receptor (PR) signaling pathway - cell viability counter screen (AID 1346799; calls by dose curve; note: nearly all actives have a fitted effect of over 45% in size; note: potency is the fitted concentration of half-maximal effect)
Procedure, shortened: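 Counter screen for cytotoxicity: compound-treated PR-UAS-bla HEK293T cells (16 hr, 37C, 5% CO2) were assayed with CellTiter-Glo, luminescence measured after 30 min at room temperature.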

Measured: Potency

Thyrotropin receptor (Homo sapiens), sequence (P16473 whole entry, looked up): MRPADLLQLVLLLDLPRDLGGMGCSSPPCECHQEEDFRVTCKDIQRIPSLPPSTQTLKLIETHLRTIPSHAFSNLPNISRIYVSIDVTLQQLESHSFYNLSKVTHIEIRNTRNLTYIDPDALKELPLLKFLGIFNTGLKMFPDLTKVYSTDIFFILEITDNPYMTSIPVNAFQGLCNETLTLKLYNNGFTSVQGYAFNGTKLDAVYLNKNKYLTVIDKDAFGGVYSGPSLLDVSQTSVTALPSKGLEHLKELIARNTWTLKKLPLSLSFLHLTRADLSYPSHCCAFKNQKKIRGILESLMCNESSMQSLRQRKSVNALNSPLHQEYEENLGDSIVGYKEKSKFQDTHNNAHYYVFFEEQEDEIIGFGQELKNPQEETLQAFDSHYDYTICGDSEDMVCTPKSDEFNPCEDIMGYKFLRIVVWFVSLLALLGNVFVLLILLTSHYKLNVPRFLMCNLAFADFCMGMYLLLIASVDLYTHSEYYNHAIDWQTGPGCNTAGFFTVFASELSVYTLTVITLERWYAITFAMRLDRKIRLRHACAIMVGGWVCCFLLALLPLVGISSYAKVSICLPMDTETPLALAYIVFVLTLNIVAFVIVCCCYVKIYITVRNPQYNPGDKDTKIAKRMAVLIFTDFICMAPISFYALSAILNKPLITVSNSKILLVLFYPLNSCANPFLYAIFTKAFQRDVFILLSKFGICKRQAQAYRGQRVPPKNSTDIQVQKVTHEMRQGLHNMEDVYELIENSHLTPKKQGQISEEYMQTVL
Thyrotropin-releasing hormone receptor (Homo sapiens), sequence (P34981 whole entry, looked up): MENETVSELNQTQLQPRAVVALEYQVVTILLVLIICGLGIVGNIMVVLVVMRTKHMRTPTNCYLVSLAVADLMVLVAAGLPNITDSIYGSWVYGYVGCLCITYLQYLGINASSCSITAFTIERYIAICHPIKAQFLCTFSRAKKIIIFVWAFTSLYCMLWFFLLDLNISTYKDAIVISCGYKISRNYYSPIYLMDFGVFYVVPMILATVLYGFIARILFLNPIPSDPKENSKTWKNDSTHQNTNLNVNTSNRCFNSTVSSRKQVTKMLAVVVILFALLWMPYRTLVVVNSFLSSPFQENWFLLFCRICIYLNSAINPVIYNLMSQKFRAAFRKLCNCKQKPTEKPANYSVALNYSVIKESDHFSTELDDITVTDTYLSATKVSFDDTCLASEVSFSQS
Progesterone receptor (Homo sapiens), sequence (P06401 whole entry, looked up): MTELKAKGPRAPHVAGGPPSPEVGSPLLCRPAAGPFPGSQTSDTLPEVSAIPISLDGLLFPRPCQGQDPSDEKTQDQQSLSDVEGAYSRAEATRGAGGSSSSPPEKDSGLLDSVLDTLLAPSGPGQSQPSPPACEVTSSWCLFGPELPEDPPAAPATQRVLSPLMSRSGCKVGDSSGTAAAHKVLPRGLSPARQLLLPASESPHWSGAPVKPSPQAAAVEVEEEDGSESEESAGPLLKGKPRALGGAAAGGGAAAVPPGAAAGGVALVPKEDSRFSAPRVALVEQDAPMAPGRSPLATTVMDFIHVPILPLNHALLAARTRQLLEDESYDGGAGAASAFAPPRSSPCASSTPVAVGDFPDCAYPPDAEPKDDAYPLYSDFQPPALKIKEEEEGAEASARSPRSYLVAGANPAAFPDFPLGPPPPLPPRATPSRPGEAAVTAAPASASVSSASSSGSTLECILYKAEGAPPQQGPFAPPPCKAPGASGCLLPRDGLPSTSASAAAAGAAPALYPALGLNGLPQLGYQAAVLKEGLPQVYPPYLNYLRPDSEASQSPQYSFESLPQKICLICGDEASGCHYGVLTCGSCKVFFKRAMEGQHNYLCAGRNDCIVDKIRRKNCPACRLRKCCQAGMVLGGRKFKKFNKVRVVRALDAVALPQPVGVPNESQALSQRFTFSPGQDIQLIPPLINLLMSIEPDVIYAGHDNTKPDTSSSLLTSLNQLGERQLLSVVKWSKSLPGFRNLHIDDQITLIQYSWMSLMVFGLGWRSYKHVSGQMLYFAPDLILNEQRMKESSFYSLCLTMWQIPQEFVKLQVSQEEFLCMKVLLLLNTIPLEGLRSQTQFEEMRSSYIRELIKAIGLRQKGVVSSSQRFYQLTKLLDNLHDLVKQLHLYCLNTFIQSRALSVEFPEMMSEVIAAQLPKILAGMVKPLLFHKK
Estrogen receptor (Homo sapiens), sequence (P03372 whole entry, looked up): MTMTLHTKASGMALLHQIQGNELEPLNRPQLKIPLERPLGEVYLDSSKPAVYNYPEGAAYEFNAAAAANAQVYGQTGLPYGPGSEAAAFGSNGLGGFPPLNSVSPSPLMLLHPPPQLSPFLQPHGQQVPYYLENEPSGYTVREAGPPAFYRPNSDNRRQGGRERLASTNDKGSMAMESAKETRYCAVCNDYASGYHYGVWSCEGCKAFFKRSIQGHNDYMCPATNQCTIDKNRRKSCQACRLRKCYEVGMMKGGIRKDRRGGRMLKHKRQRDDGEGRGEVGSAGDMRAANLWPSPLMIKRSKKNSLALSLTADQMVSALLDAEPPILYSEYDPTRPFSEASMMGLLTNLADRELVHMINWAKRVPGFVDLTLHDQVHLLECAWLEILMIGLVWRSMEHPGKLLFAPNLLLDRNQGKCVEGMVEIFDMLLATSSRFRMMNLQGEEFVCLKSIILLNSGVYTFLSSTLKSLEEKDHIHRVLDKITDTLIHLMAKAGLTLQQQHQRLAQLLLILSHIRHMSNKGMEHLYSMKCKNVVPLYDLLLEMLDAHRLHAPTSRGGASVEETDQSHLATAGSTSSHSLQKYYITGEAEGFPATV

CCCCCCCCCCCCCCCC[N+](C)(C)C
inactive and 54.9 µM (active): [9]
inactive and 27.5 µM (active): [12]
active: [1] 29.5 µM and 48.6 µM and 26.6 µM | [2] 9.34 µM and 24.3 µM and 11.9 µM | [3] 23.5 µM and 54.5 µM and 23.7 µM | [8] 29.8 µM | [13] 61.1 µM
inactive and 30.1 µM (active): [11]
inactive: [4] | [5] | [6] | [7] | [10] | [14]

[Cl][Sb]([Cl])[Cl]
active: [1] 24.3 µM | [6] 54.5 µM
not listed: [16] | [17] | [18]
inactive: all other assays above

CC(=O)c1cc(C(C)(C)C)cc2c1CCC2(C)C
not listed: [4] | [5] | [10]
inactive: all other assays above

O=C(CCCN1CCC2(CC1)C(=O)NCN2c1ccccc1)c1ccc(F)cc1
active: [2] 13.3 µM | [13] 6.68 µM
not listed: [5] | [6] | [11] | [12]
inactive: all other assays above

CCCCCCCCCC[N+](C)(C)CCCCCCCCCC
inactive: [16] | [4] | [12]
active: [1] 54.5 µM | [2] 15.4 µM | [3] 17.2 µM | [6] 68.6 µM | [8] 19.3 µM | [18] 8.63 µM | [15] 43.6 µM | [9] 38.9 µM | [13] 27.3 µM

CCCCCCCCCCBr
not listed: [4] | [5] | [7] | [15] | [18]
inactive: all other assays above

ClCc1ccc(Cl)cc1Cl
not listed: [4] | [5] | [10] | [11] | [12]
inactive: all other assays above

CCOc1cc(C(C)(C)C)ccc1C1COC(c2c(F)cccc2F)=N1 (configuration not stated)
inactive: [1] | [16] | [6] | [9] | [10] | [11] | [12] | [14]
active: [2] 18.6 µM | [17] 23.4 µM | [8] 37.1 µM
